Screening results as filed in PubChem BioAssay.
L3MBTL1 block: blocks human L3MBTL1 | Q9Y468 | AlphaScreen L3MBTL1–H3K9me1 peptide binding | Potency, µM (top dose mostly 57.1 µM), hits mostly inhibitors | hit rate 0.66% among 230,000 | AID 485360; also: nearly all actives have a fitted effect of over 60% in size
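First, the protein-peptide complex forms for 30 min at room temperature (L3MBTL1 50 nM, biotinylated H3K9me1 peptide 75 nM). Next, compounds are pin-transferred and incubated 30 min. Finally, AlphaScreen beads are added and read after 30 min.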
Sfp PPTase inh: inhibitors of Bacillus subtilis Sfp phosphopantetheinyl transferase. Q9F4F7. Biochemical Sfp PPTase activity, qHTS. Potency, µM, hits mostly inhibitors. hit rate 3.5% among 310,000. AID 1490;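 also: the enzyme is Sfp with the accession as filed and its product quenches rhodamine fluorescence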
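Buffer: 50 mM Hepes-Na pH 7.6, 10 mM MgCl2, 0.01% Nonidet P-40, 0.01% BSA. Enzyme 15 nM, pre-exposed to compound 15 min; substrates then added and fluorescence change tracked over 30 min.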
JMJD2A Tudor inh: blocks the human JMJD2A Tudor domain | O75164 | AlphaScreen JMJD2A-Tudor / H3K4me3 peptide binding | hit rate 4.4% among 390,000 | Potency, µM (doses to about 114 µM), actives largely listed as inhibitors; also: nearly all actives have a fitted effect of over 50% in size
BAZ2B block: inhibitors of human BAZ2B bromodomain; AID 504333; hit rate 4.4% among 360,000; AlphaScreen BAZ2B-H3K14Ac peptide displacement; Q9UIF8; Potency, µM (series often up to 114 µM), hits mostly inhibitors; also: nearly all actives have a fitted effect of over 60% in size
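BAZ2B 50 nM plus b-H3(5-23)K14Ac 50 nM, PBS pH 7.4/0.01% Tween-20, 30 min RT; compound added (max 110 uM), 30 min RT; streptavidin donor/Ni-chelate acceptor beads 10 ug/mL final, 20 min dark; AlphaScreen read.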
G9a inh: inhibitors of human histone lysine methyltransferase G9a; Q96KQ7; hit rate 8.8% among 350,000; G9a H3K9 monomethylation, AlphaScreen, 2 h; Potency, µM (series often up to 102 µM), hits mostly inhibitors; AID 504332; also: nearly all actives have a fitted effect of over 75% in size
Target sequence (Q96KQ7 913-1193 limits assumed): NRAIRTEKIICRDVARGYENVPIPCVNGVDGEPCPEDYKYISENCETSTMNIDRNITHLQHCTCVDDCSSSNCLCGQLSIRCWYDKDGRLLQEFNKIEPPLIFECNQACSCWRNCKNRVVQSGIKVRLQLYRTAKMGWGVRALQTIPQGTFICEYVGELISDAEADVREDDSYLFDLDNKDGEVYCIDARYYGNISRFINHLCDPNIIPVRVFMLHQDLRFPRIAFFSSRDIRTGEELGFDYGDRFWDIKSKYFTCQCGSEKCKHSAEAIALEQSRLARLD
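Compounds were preincubated with 20 nM G9a for 15 min, after which biotinylated H3K9 peptide (500 nM) and SAM (20 uM) started a 2 h room-temperature reaction. Monomethylated product was quantified by antibody-based AlphaScreen chemiluminescence.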
HP1b binding inh: HP1-beta chromodomain-methylated histone interaction inhibition | AlphaScreen HP1-beta / biotin-H3K9me3 peptide binding | hit rate 0.56% among 390,000 | P83916 | Potency, µM (top dose mostly 114 µM), hits mostly inhibitors; also: nearly all actives have a fitted effect of over 70% in size
Target sequence (P83916 whole entry, looked up): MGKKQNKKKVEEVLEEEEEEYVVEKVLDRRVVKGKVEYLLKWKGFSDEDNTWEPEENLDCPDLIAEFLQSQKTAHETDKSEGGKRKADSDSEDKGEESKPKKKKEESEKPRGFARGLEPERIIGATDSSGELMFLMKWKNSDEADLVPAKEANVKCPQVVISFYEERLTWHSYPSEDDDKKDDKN
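Compound inhibition of the preformed complex between 50 nM HP1-beta and 50 nM biotinylated H3K9me3 peptide was read by AlphaScreen. Buffer was PBS pH 7.4 with 0.01% Tween-20. Incubations ran 30 min at room temperature, with 10 ug/mL donor/acceptor beads.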
Of the large screens only hits and unclear results are named; the others gave an inactive call. Hits are enriched below; roughly 12% of the tested compounds scored in any of these assays. Calls follow the shape of the dose curve; as a rule, active = well fitted curve in the direction sought with a large enough effect; inconclusive = small, poorly fitted or top-dose-only effect, or another doubt; inactive = no such curve, though single readings can be large; an effect the other way counts as inactive or inconclusive.

CN(C)CCCN1C(=O)c2cc3ccccc3cc2C1=O	none
COc1cccc(NC(=O)C2CCN(c3nc4ccccc4nc3C(F)(F)F)CC2)c1	none (no result: L3MBTL1 block, Sfp PPTase inh)
CCN(CC)CCn1c2c(c(SCC(=O)Nc3cccc4ccccc34)nc1=O)CCC2	G9a inh inconclusive (no result: Sfp PPTase inh)
CCOC(=O)c1ccc(N2C(=O)c3[nH]nc(-c4ccc(OC)cc4)c3C2c2ccc(C)cc2)cc1 (centres undefined)	JMJD2A Tudor inh inconclusive (no result: L3MBTL1 block, Sfp PPTase inh, BAZ2B block)
COc1ccc(NC(=O)Cc2ccccc2F)cc1S(=O)(=O)N1CCCCC1	G9a inh 0.32µM (no result: Sfp PPTase inh)
Cc1cccc(NC(=O)CSc2nnc(CSc3nc(C)cc(C)n3)o2)c1	none
O=C(N/N=C1/CC2C=CCC12)c1ccco1 (centres undefined)	JMJD2A Tudor inh 50µM
CN=C(Nc1cc(Cl)ccc1Cl)SC1CC(=O)N(c2ccc(C(=O)OC)cc2)C1=O (centres undefined)	L3MBTL1 block inconclusive, G9a inh 50µM
CC(=O)c1cccc(Nc2nc(-c3sc(N)nc3C)cs2)c1	JMJD2A Tudor inh inconclusive, BAZ2B block 35µM, G9a inh 79µM, HP1b binding inh inconclusive
Oc1ccc(Cl)cc1Nc1nc2ccccc2n2cnnc12	none (no result: L3MBTL1 block, Sfp PPTase inh)
CCN1CCN(CC(=O)N2CCCC(C(=O)c3ccc(Oc4ccccc4)cc3)C2)CC1 (centres undefined)	L3MBTL1 block inconclusive, BAZ2B block 50µM, G9a inh 35µM
CCOc1ccc(-c2nc3c(C#N)c[nH]n3c2NC2CCCC2)cc1	G9a inh inconclusive (no result: L3MBTL1 block, Sfp PPTase inh)
Clc1nc(Cl)nc(NCCC2=CCCCC2)n1	JMJD2A Tudor inh 89µM, BAZ2B block 56µM, G9a inh inconclusive
C/C(=N\NS(=O)(=O)c1ccc([N+](=O)[O-])cc1)c1ccc(NC(=O)c2ccco2)cc1	G9a inh 35µM (no result: L3MBTL1 block)
Cc1cccc(C(=O)Nc2ccccc2OCc2cc(=O)n3cc(C)ccc3n2)c1	none (no result: L3MBTL1 block, Sfp PPTase inh)
Cc1cccc(N2CCN(C(=O)/C=C/c3cccs3)CC2C)c1 (centres undefined)	BAZ2B block inconclusive (no result: L3MBTL1 block)
CCS(=O)(=O)N1CC(=O)N(c2ccc(Cl)cc2)C(C)(C(=O)NC2CCCCC2)C1 (centres undefined)	none (no result: L3MBTL1 block, Sfp PPTase inh)
Cc1cccc(N/N=C/c2ccc(O)c(O)c2O)c1	L3MBTL1 block inconclusive, Sfp PPTase inh 3.55µM, JMJD2A Tudor inh 44.7µM, BAZ2B block 50.1µM, G9a inh 1.12µM, HP1b binding inh inconclusive
Cc1ccc(NC(=O)CN2C(=O)CNC2=O)cc1	BAZ2B block inconclusive (no result: L3MBTL1 block)
CN(C)c1ccc(C2(c3ccc(N(C)C)cc3)OC(=O)c3cc(N)ccc32)cc1	JMJD2A Tudor inh 28.2µM, BAZ2B block 17.8µM, HP1b binding inh 15.8µM (no result: L3MBTL1 block)
CN(C)C(=O)c1ccc(-c2cc(-n3ccnc3)ncn2)cc1	none (no result: L3MBTL1 block, JMJD2A Tudor inh, BAZ2B block, HP1b binding inh)
CCn1cc(/C=C(\NC(=O)c2ccc(OC)cc2)C(=O)N2CCN(C)CC2)c2ccccc21	none (no result: L3MBTL1 block)
CN(C)CCCN(C(=O)/C=C/c1cccs1)c1nc2ccc(F)cc2s1	G9a inh inconclusive (no result: L3MBTL1 block, BAZ2B block)
COc1ccc(CCNC(=O)c2c(C)oc3ncn(CC(C)C)c(=O)c23)c(OC)c1	none (no result: L3MBTL1 block, Sfp PPTase inh)
O=C(Nc1cccc([N+](=O)[O-])c1)N1CCCc2ccccc21	none (no result: L3MBTL1 block)
CCCCCCCCCCCCCCCC(=O)N[C@@H](COP(=O)(O)O)C(=O)O	none (no result: L3MBTL1 block, JMJD2A Tudor inh, BAZ2B block, HP1b binding inh)
c1ccc2c(NCCCN3CCOCC3)c3ccccc3nc2c1	G9a inh 50µM (no result: JMJD2A Tudor inh, HP1b binding inh)
Cc1nc(N2CCN(C(=O)c3ccco3)CC2)c(C#N)c2c1CCCC2	none (no result: L3MBTL1 block)
Nn1c(SCC(=O)Nc2nccs2)nnc1C1CC1	G9a inh 39.8µM (no result: L3MBTL1 block)
COCCNS(=O)(=O)c1ccc2c(c1)n(C)c(=O)n2C	G9a inh 4.5µM (no result: L3MBTL1 block)
O=C(NCCO)C(=O)Nc1cc2c3c(c1)CC(=O)N3CCC2	none (no result: L3MBTL1 block)
CCN(CC)S(=O)(=O)c1ccc(N2CCCC2)c(NS(=O)(=O)c2ccc(OC)cc2)c1	G9a inh 35µM
COc1ccc(-c2nc(S(=O)(=O)c3ccccc3)c(N3CCC(C)CC3)o2)cc1	none (no result: L3MBTL1 block, Sfp PPTase inh)
COc1ccccc1OCCOCCN1CCCC1	JMJD2A Tudor inh 50.1µM, G9a inh 25.1µM, HP1b binding inh inconclusive (no result: L3MBTL1 block)
COc1ccc(CNC(=O)C2CCN(S(=O)(=O)c3c(C)noc3/C=C/c3cccs3)CC2)cc1	none (no result: L3MBTL1 block, Sfp PPTase inh, BAZ2B block)
Nc1ccccc1Nc1ccncc1[N+](=O)[O-]	none (no result: G9a inh)
COc1cccc2sc(N(C)c3ccccc3)nc12	Sfp PPTase inh 70.8µM (no result: L3MBTL1 block)
Nc1c(C(=O)O)sc2nc(-c3ccccc3)cc(-c3ccc(Cl)cc3)c12	JMJD2A Tudor inh inconclusive, BAZ2B block inconclusive
Cc1ccc2c(c1)-c1onc(C(=O)N(C)c3cccc(C(F)(F)F)c3)c1CO2	none (no result: L3MBTL1 block, Sfp PPTase inh)
CN1CCN(/N=C/c2nc(-c3cccc([N+](=O)[O-])c3)n3ccccc23)CC1	Sfp PPTase inh 79.4µM, JMJD2A Tudor inh inconclusive, BAZ2B block inconclusive, G9a inh inconclusive
